Hit rate of the full screen: of about 340,000 compounds, about 2,100 (0.62%) were called active. Only a sample is shown. Measured potencies and affinities stand elsewhere. Values without a mark were called inactive.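 The calls were made as follows: active = first-screen hits whose inhibition reached a set limit at any dose in the follow-up dose series; inconclusive = inhibition above the set first-screen limit but never retested; inactive = the rest.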
Each molecule was assayed against Rac GTPase-activating protein 1 (Homo sapiens) (UniProt Q9H0H5) (assay: MgcRacGAP GTPase-activating activity inhibitors, confirmation, biochemical, ADP Hunter fluorescence, primary and confirmatory (AID 624330;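 also: fluorescence reports GDP produced by GAP-driven GTP hydrolysis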)). Details: MgcRacGAP-stimulated Rac1 GTP hydrolysis, at 30 µM, active compounds read high, GST-tagged Rac1 F28L mutant substrate.
Rac GTPase-activating protein 1 (Homo sapiens), sequence (Q9H0H5 whole entry, looked up): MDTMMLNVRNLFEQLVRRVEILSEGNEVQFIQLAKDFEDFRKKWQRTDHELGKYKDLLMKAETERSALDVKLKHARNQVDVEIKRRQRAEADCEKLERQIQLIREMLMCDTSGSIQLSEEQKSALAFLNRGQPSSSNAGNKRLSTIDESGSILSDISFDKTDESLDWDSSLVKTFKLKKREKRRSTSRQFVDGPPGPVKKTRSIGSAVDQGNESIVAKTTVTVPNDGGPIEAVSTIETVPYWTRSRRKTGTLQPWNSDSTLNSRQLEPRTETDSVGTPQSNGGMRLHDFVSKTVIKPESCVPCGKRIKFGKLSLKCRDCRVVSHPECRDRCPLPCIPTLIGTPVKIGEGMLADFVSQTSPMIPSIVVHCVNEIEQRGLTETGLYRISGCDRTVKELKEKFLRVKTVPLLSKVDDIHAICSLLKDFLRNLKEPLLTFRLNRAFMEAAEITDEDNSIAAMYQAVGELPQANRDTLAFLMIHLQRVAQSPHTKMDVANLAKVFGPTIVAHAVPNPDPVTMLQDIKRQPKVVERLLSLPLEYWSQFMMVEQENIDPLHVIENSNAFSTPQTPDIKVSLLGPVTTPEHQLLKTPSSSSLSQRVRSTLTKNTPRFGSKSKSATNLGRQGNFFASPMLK

SMILES | inhibition
Cc1ccc(C)c(N2CCN(CCCc3ccccc3)CC2)c1 | -8.46%
CCc1ccc(S(=O)(=O)/N=C2\C=C(Nc3ccc(O)cc3)C(=O)c3ccccc32)cc1 | 10.1%
Cc1ccc(NC2=C(Cl)C(=O)c3ccccc3C2=O)cc1 | 5.85%
O=C1C(Nc2ccccc2)=C/C(=N/S(=O)(=O)c2cccs2)c2ccccc21 | 13.2%
O=C1C(Cl)=C(NCCCO)C(=O)c2ccccc21 | 7.29%
O=C(O)c1ccc(NC2=C/C(=N/S(=O)(=O)c3ccccc3)c3ccccc3C2=O)cc1 | 11.5%
Cc1ccc(NC2=C/C(=N/S(=O)(=O)c3cccs3)c3ccccc3C2=O)cc1 | 12.6%
CCNC1=C(Cl)C(=O)c2ccccc2C1=O | 9.6%
CCN(CC)c1ccc(NC2=C(Cl)C(=O)c3ccccc3C2=O)cc1 | 28.6%
CC(C)CN1CCC(=O)N([C@H](COc2ccccc2)c2ccccc2)CC1 | 12.8%
O=C(CN1C2CCCC1CC(NC(=O)c1ccco1)C2)Nc1ccccc1 (stereo unspecified) | 9.34%
CN(CC(=O)Nc1cccc(F)c1)CC(=O)N(C)c1c(N)n(Cc2ccccc2)c(=O)[nH]c1=O | 7.85%
CC(C)c1ccc(NC(=O)COC(=O)c2c[nH]c(=O)[nH]c2=O)cc1 | 6.27%
Cc1ccc(C(=O)Nc2ncccc2O)cc1S(=O)(=O)N1CCCCC1 | -2.55%
Cc1csc(=O)n1CC(=O)OCC(=O)NCc1ccc(Cl)cc1Cl | 8.92%
O=C(Nc1ccc(Cl)cc1)C(c1ccccc1)N1CCOCC1 (stereo unspecified) | 1.96%
COC1=C(Nc2ccccc2)C(=O)c2ccccc2C1=O | 11.3%
COC1=C(Nc2ccc(C)cc2)C(=O)c2ccccc2C1=O | 6.66%
Nc1nc(COc2ccc(Cl)cc2)cs1 | 5.42%
O=C(Nc1ccc2c(c1)OCCO2)C1CC(O)CN1C(=O)Nc1ccccc1 (stereo unspecified) | 5.39%
Cc1cc(C(=O)NNC(=O)/C=C/c2ccccc2Cl)c(C)o1 | 6.81%
Cc1cc(C(=O)NNC(=O)/C=C/c2ccc(F)cc2)c(C)o1 | 0.14%
COc1cccc(-c2cc(C(=O)Nc3cccnc3)no2)c1 | 3.22%
Cc1c(Cl)cccc1NC(=S)NCc1cccs1 | 5.46%
COCC(=O)NC1CCN(S(=O)(=O)c2ccc(C(=O)O)cc2)CC1 | 3.4%
COc1cc2cnc(-c3ccccc3)c(C(=O)c3ccc(F)cc3)c2cc1OC | 6.22%

From PubChem BioAssay AID624330 (Southern Research Specialized Biocontainment Screening …, 2012)
